# Test results: publication PMC5540273 (PLoS ONE, 2017)
# Assays:
# Details in all cases: concentration: 1 μM, replicates: in singlicate; n = 1
# [1] = system: TYK2(JH2domain-pseudokinase)
# TYRO3 = system: TYRO3
# ULK1 = system: ULK1
# ULK2 = system: ULK2
# ULK3 = system: ULK3
# VEGFR2 = system: T1, VEGFR2
# T1 construct: gene KDR
# VPS34 = system: T2, VPS34
# T2 construct: gene PIK3C3
# VRK2 = system: VRK2
# WEE1 = system: WEE1
# WEE2 = system: WEE2
# WNK1 = system: WNK1
# WNK2 = system: WNK2
# WNK3 = system: WNK3
# WNK4 = system: WNK4
# YANK1 = system: T3, YANK1
# T3 construct: gene STK32A
# YANK2 = system: T4, YANK2
# T4 construct: gene STK32B
# YANK3 = system: T5, YANK3
# T5 construct: gene STK32C
# YES = system: T6, YES
# T6 construct: gene YES1
# YSK1 = system: T7, YSK1
# T7 construct: gene STK25
# YSK4 = system: T8, YSK4
# T8 construct: gene MAP3K19
# 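Also: KINOMEscan kinase panel screen.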
Compound,%Inh [1] [%],%Inh (TYRO3) [%],%Inh (ULK1) [%],%Inh (ULK2) [%],%Inh (ULK3) [%],%Inh (VEGFR2) [%],%Inh (VPS34) [%],%Inh (VRK2) [%],%Inh (WEE1) [%],%Inh (WEE2) [%],%Inh (WNK1) [%],%Inh (WNK2) [%],%Inh (WNK3) [%],%Inh (WNK4) [%],%Inh (YANK1) [%],%Inh (YANK2) [%],%Inh (YANK3) [%],%Inh (YES) [%],%Inh (YSK1) [%],%Inh (YSK4) [%]
Nc1n[nH]c2cnc(-c3ccccc3)cc12 [SB-642124],85,9,50,22,35,0,0,35,19,0,8,2,33,38,12,0,17,24,1,95.9
CCS(=O)(=O)c1ccc(OC)c(Nc2nccc(-c3c(-c4cccc(NC(=O)c5c(F)cccc5F)c4)nn4ncccc34)n2)c1 [GSK326180],26,0,12,0,25,16,0,0,17,5,17,35,18,14,0,56,24,90.1,0,33
FC(F)(F)c1ccc(/C=C/c2cncnc2Nc2ccc3[nH]c(Cc4ccccc4)nc3c2)cc1 [GW709199],34,0,0,0,10,0,39,3,23,35,0,0,0,0,0,0,0,0,0,73
Cc1cccc(Nc2nc(N[C@H]3CCNC3)ncc2C(N)=O)c1.Cl [GSK2197149],97.7,0,30,11,42,0,13,22,0,8,0,0,0,0,19,0,18,41,52,90
Cn1cc(-c2[nH]c3cc(NC(=O)[C@H](N)C4CCCCC4)cc4c3c2C=NNC4=O)cn1,87,73,68,98.9,97.6,90.7,80,0,65,98.2,0,4,0,0,16,0,0,88,47,100
Cc1ccc(F)c(C(=O)Nc2cccc(-c3nn4ccccc4c3-c3ccnc(Nc4cccc(F)c4)n3)c2)c1F [GSK361061],0,86,100,0,11,42,7,0,22,11,0,6,3,0,6,47,6,95.3,0,0
Cn1cc(-c2ccc3c(c2)CCN3C(=O)Cc2cccc(Cl)c2)c2c(N)ncnc21 [GSK2606590],13,0,11,0,18,49,1,0,0,0,13,18,25,5,10,0,21,21,18,98.2
COc1cc(Nc2nccc(-c3c(-c4cccc(NC(=O)c5c(F)cccc5F)c4)nn4ncccc34)n2)cc(OC)c1OC [GSK327238],0,100,14,0,30,96.1,11,11,10,5,1,0,0,0,50,89,56,100,56,7
